Data: PubChem BioAssay (NCATS)
Values without a mark were called inactive. Activity calls are given as the source filed them. Calls come from the whole dose curve; as a rule, active = well fitted curve in the direction sought with a large enough effect; inconclusive = small, poorly fitted or top-dose-only effect, or another doubt; inactive = no such curve, though single readings can be large or run the other way.

experiment: qHTS for ATAD5 Agonist screened against the NCATS CANVASS Library (AID 1347367); conditions: HEK293T ATAD5-luciferase reporter, luminescence, 16 h; series mostly up to 46.1 µM; activation: at the top concentration;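 note: luciferase reporter driven by ATAD5 which rises upon DNA damage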; for activation: 0% is about no effect
Source text: Natural products and their derivatives continue to be wellsprings of nascent therapeutic potential. However, many laboratories have limited resources for biological evaluation, leaving their previously isolated or synthesized compounds largely or completely untested. To address this issue, the Canvass library of natural products was assembled (https://tripod.nih.gov/canvass), in collaboration with academic and industry researchers, for quantitative high-throughput screening (qHTS) across a diverse set of cell-based and biochemical assays. The pure (>85% purity by liquid chromatography/mass spectrometry [LC/MS]) Canvass library of 346 natural products were submitted by 45 academic laboratories and companies around the world. We collected pure natural products to circumvent deconvolution and structure elucidation due to time and resource limitations. The library was formatted into 1536-well plates and evaluated in 50 qHTS (in an 11-pnt concentration series) bioassays with broad scope of disease-relevant mechanisms. The resulting data set from 50 different assays was then systematically analyzed to identify overall trends and specific natural products with interesting biological activities. Reported herein are the results of each individual qHTS and their corresponding assay protocol. Human ATAD5 is a biomarker for identifying gentoxic compounds because ATAD5 protein levels increase post-transcriptionally in response to DNA damage. A cell-based assay is used to detect DNA damage inducers and genotoxic compounds as well. The assay is based upon a luciferase reporter gene under control of ATAD5 that has been stably integrated into HEK 293T cells. Luminescence intensity is proportional to ATAD5 expression. National Center for Advancing Translational Sciences (NCATS), Rockville, MD National Institute of Health (NIH), Bethesda, Maryland
ATAD5 Agonist assay protocol: 1. In a 1536 well, tissue culture treated white solid bottom plates (Greiner Bio-One North America), 5 uL of HEK293T-ATAD5 cell solution (2000 cells / well) was dispensed using the Multidrop Combi dispenser (Thermo Fisher Scientific). 2. The assay plates were incubated for 5hr at 37C, 5% CO2 to allow the cells to acclimate and attach. 3. Controls and compounds were pin transferred (~23 nL volume) to the assay plates via Wako Pin-tool (Wako Automation, Richmond VA) equipped with a 1536 pin head. The compounds were transferred to columns 5-48 resulting in a final concentration ranging from 0.6nM to 92uM. Methyl methanesulfonate (MMS) was used as a control in various concentrations (columns 1: dose response, column2: 0.7mM, and column3: 0.6mM). DMSO (0.46% final concentration was used as a negative control. 4. The assay plates were further incubated in the dark at 37C, 5% CO2 for 16hr. 5. To measure cell viability, 1uL of CellTiter-Fluor (Promega) reagent was then added to the assay plates (column 1-48, rows 1-32). The assay plates were incubated in the dark for 1hr at 37C, 5% CO2. 6. A first readout of fluorescence signal was acquired via the ViewLux (PerkinElmer) plate reader using filter sets for AFC (380-400nmEx/505Em) and 1 second exposure setting. 7. To measure ATAD5 activation, 4uL of Amplite (AAT Bioquest) reagent was then added to the assay plates (column 1-48, rows 1-32). The assay plates were further incubated in the dark at room temperature for 30min. 8. A second readout of luminescence signal was acquired via the ViewLux plate reader using a clear emission filter, 10 second exposure setting. Fox JT1, et al. High-throughput genotoxicity assay identifies antioxidants as inducers of DNA damage response and cell death. Proc Natl Acad Sci U S A. 2012 Apr 3;109(14):5423-8.
Potency is the fitted concentration of half-maximal effect.

Structure (SMILES)	activation	Potency
CCCC[C@@H]1CC[C@H]2CCCC(CCC)N12 (stereo not given in full)	-1%	
CC[C@@H]1CN2CC[C@@]3(O)C(=Nc4cccc(OC)c43)[C@@H]2C[C@@H]1/C(=C\OC)C(=O)OC	-1.29%	
CNCCc1c[nH]c2ccccc12	-0.463%	
NCCc1ccccc1	-0.9%	
CN(C)Cc1c[nH]c2ccccc12	-0.663%	
C/C=C1/CN2CC[C@]34C(=Nc5ccccc53)[C@@H]2C[C@@H]1[C@H]4C(=O)OC	-0.258% [at 91.4 µM]	
COc1ccc2c3c([nH]c2c1)C(C)=NCC3	-4.56%	
COc1ccc(C23Oc4cc(OC)cc(OC)c4[C@](O)([C@H](c4ccccc4)C2C(=O)NCCCCNC(=O)c2ccccc2)[C@@H]3O)cc1 (stereo not given in full)	2.27%	
O=C(c1ccccc1O)c1[nH]c(Cl)c(Cl)c1-n1c(C(=O)c2ccccc2O)cc(Cl)c1Cl	2.01%	
CC1=CC2CC[C@@H]3[C@@H](C)C[C@H](C)[C@@H](C1)N23 (stereo not given in full)	1.35%	
CC1=CC(=O)C2=C(C)C[C@H](O)[C@@H]3[C@H](OC(=O)[C@@H]3C)[C@@H]12	1.68%	
c1ccc2c3c([nH]c2c1)CNCC3	-0.536%	
CCN1C[C@]2(C)CC[C@H](O)[C@]34C1C(C[C@H]23)[C@@]12CC[C@H](CC14)[C@](O)(COC(=O)c1ccc(OC)c(OC)c1)[C@H]2O (stereo not given in full)	1.91%	
C=C1[C@@H](C)[C@H]2[C@H](Cc3ccccc3)NC(=O)[C@]23OC(=O)/C=C/[C@H](O)CCC[C@@H](C)C/C=C/[C@H]3[C@@H]1O	18.5%	
CC(=O)N[C@H]1CCN2CCC[C@H]12	-0.712% [at 103 µM]	
CN1C(=O)[C@]23CC4C(C)(C)[C@@]5(C[C@@]41CN2CC[C@@]3(C)O)C(=O)Nc1c5ccc2c1OC=CC(C)(C)O2 (stereo not given in full)	-1.28%	
CO[C@H](c1ccccc1)[C@H]1NC(=O)C(C)NC(=O)C(C[C@@H](C)CO)N(C)C(=O)[C@@H](C(O)c2cn(C(C)(C)C3CO3)c3ccccc23)NC(=O)C(C(C)C=C(C)C)NC(=O)C(CC(C)C)N(C)C(=O)C(C(C)C)NC1=O (stereo not given in full)	-0.862% [at 27.5 µM]	
CCC(=O)CCCCC[C@@H]1NC(=O)[C@H]2CCCCN2C(=O)[C@H]([C@@H](C)CC)NC(=O)[C@H](Cc2cn(OC)c3ccccc23)NC1=O		1860 nM (active)
CC[N@@+]1([O-])C[C@]2(C)CC[C@@H](O)[C@@]34C5C[C@H]6CC[C@@]5(C(C[C@H]23)C41)[C@H](O)[C@@]6(O)CO (stereo not given in full)	1.94%	
COc1ccc2c(c1)[nH]c1c(C)nccc12	-4.54% [at 91.4 µM]	
CNCCc1ccccc1	-1%	
C[C@]12CC(O)C3[C@@H](CCC4C[C@@H](O)CC[C@@]43CO)[C@@]1(O)CCC2C1=CC(=O)OC1 (stereo not given in full)	-0.657%	
CO[C@@H](/C=C/CC/C=C/C(=O)O)[C@@H](O)[C@H](C)/C=C(\C)[C@@H](O)[C@H](C)C(=O)CCCC1CC(=O)NC(=O)C1	4.4%	
CC=C1CN(C=O)[C@H]2C[C@@H]1[C@@H](C(=O)OC)[C@@]13CCOC21Nc1ccccc13 (stereo not given in full)	-1.78%	
CO[C@@H](/C=C/CC/C=C/C(=O)O)[C@@H](O)[C@H](C)[C@@H](O)/C(C)=C/[C@H](C)C(=O)CCCC1CC(=O)NC(=O)C1	-1.48%	
CCC[C@H]1CC[C@H]2[C@H](C)CCC[C@H]2N1	3.88%	
CCCCC[C@@H]1OC(=O)[C@@H](C)N(C)C(=O)[C@H](CCCCC)OC(=O)C(C)N(C)C(=O)[C@H](CCCCC)OC(=O)[C@@H](C)N(C)C(=O)[C@H](CCCCC)OC(=O)C(C)N(C)C1=O (stereo not given in full)	-1.13%	
CNCCc1ccc(O)cc1	-1.56%	
CCN1C[C@]2(C)CC[C@@H](O)[C@]34C1[C@H](C[C@H]23)C12CCC(CC14)[C@](O)(CO)[C@H]2O (stereo not given in full)	-0.682%	
COC(=O)C1=C2Nc3ccccc3[C@@]23CCN2CC(C(C)=O)C1C[C@H]23 (stereo not given in full)	-0.962%	
